This note sets out measurements from PubChem BioAssay (NCATS).

Test in all cases: Primary qHTS to identify gynecologic anti-cancer compounds using libraries of approved drugs and bioactive compounds (AID 1345084); further: nearly all actives have a fitted effect of over 55% in size
Assay [1] concerns C33A. Particulars: Gynecologic cancer cell panel viability, ATPlite luminescence, 48 h; series mostly up to 57.5 µM. The gist of the method: (§1)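 48 h compound exposure at 37 C, 5% CO2; five-point qHTS. ATPlite luminescence readout of cell ATP.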
In assay [2] the test system is CAOV3. Particulars: Gynecologic cancer cell panel viability, ATPlite luminescence, 48 h; series mostly up to 57.5 µM. The method in brief: as §1
The test system of assay [3] is CASKI. Particulars: Gynecologic cancer cell panel viability, ATPlite luminescence, 48 h; series mostly up to 57.5 µM. The method in brief:
as §1

Assay [4] concerns Es-2. The settings on record: Gynecologic cancer cell panel viability, ATPlite luminescence, 48 h; series mostly up to 57.5 µM. The gist of the method: as §1
Assay [5] has as its system HeLa. Particulars: Gynecologic cancer cell panel viability, ATPlite luminescence, 48 h; series mostly up to 57.5 µM. The method in brief:
as §1

The subject of assay [6] is Hek293T. Particulars: Gynecologic cancer cell panel viability, ATPlite luminescence, 48 h, control line for the selectivity index; series mostly up to 57.5 µM. The gist of the method: as §1
Assay [7] relates to JEG-3. The settings on record: Gynecologic cancer cell panel viability, ATPlite luminescence, 48 h; series mostly up to 57.5 µM. The method in brief:
as §1

Assay [8] has as its system OV90. Particulars: Gynecologic cancer cell panel viability, ATPlite luminescence, 48 h; series mostly up to 57.5 µM. The gist of the method: as §1
Assay [9] concerns PA-1. The settings on record: Gynecologic cancer cell panel viability, ATPlite luminescence, 48 h; series mostly up to 57.5 µM. The gist of the method: as §1
Assay [10] deals with SKOV3. Particulars: Gynecologic cancer cell panel viability, ATPlite luminescence, 48 h; series mostly up to 57.5 µM. The gist of the method: as §1
The test system of assay [11] is Tov-21-G. Particulars: Gynecologic cancer cell panel viability, ATPlite luminescence, 48 h; series mostly up to 57.5 µM. The method in brief: as §1
Assay [12] concerns Tov112D. The settings on record: Gynecologic cancer cell panel viability, ATPlite luminescence, 48 h; series mostly up to 57.5 µM. The gist of the method: as §1

SMILES strings stand for the structures. Results filed as inconclusive are left out. A number with no mark means an inactive call. Active and inactive are the calls of the source. The call rests on the fitted dose curve; in most records, active means well fitted cell-killing curve with a large enough effect; inconclusive means small, poorly fitted or top-dose-only effect, or effect the other way; inactive means flat fitted curve, though single readings scatter.
On the % scale 0 is the no-effect control and ±100 the full control effect; potency means the concentration at half of the fitted maximal effect.

Regarding `OC[C@H]1O[C@@H](OCCc2ccc(O)cc2)[C@H](O[C@@H]2OC[C@](O)(CO)[C@H]2O)[C@@H](O)[C@@H]1O`, the Potency result in assay [1], in assay [2], in assay [3], in assay [4], in assay [5] and in [6] was “inactive” in each case. The Potency result in assay [7], in assay [8], in assay [9], in assay [10], in [11] and in assay [12] was “inactive” each time.
With `C=CCC1=C[C@]2(OC)[C@H](C)[C@@H](c3ccc(O)c(OC)c3)O[C@]2(OC)CC1=O`, the Potency result in assay [1], in [2], in assay [3], in assay [4], in assay [5] and in [6] was “inactive” throughout. In addition, the Potency entry in assay [7], in [8], in [9], in assay [10], in assay [11] and in [12] was “inactive” in each case.
As for `C=C[C@H]1CN2CC[C@H]1C[C@@H]2C(O)c1ccnc2ccc(OC)cc12` (some centres undefined), the Potency result in assay [1], in assay [2], in [3], in assay [4], in assay [5] and in assay [6] was “inactive” throughout. Moreover, the Potency result in [7], in [8], in [9], in [10], in assay [11] and in [12] was “inactive” throughout.
On to `C[C@@H]1C[C@@H](O)[C@@]23CO[C@@H](O)[C@@H]2CCC[C@@H]3[C@@]12C[C@@H](c1ccoc1)OC2=O`, for which the Potency result in assay [1], in [2], in assay [3], in assay [4], in assay [5] and in [6] was “inactive” each time. In addition, the Potency result in assay [7], in assay [8], in assay [9], in [10], in assay [11] and in [12] was “inactive” throughout.
Take `COc1ccc(-c2nc(-c3ccc(-c4cccc(Cl)c4)o3)[nH]c2-c2ccc(OC)cc2)cc1`: the Potency result in [1], in assay [2], in assay [3], in assay [4], in [5] and in assay [6] was “inactive” in each case. Also, the Potency entry in [7], in assay [8], in [9], in assay [10], in assay [11] and in [12] was “inactive” in each case.
For the compound `CC1OC(O[C@H]2CC[C@@]3(C)C(CC[C@]4(C)C3CC=C3C5CC(C)(C)CC[C@]5(C(=O)OC5OC(CO)C(OC6OC(COC7OCC(O)C(O)C7O)C(O)C(O)C6O)C(O)C5O)CC[C@]34C)C2(C)C)C(O)C(O)C1OC1OCC(OC2OCC(O)C(O)C2O)C(O)C1O` (some centres undefined), the activity change, negative = cytotoxicity is 24.4% [at 6.55 µM] in assay [1]; 3.53% [at 6.55 µM] in [2]; -2% [at 6.55 µM] in assay [3]; 0.974% [at 6.55 µM] in assay [4]; -5.59% [at 6.55 µM] in assay [5]; 2.21% [at 6.55 µM] in assay [6]. In addition, the activity change, negative = cytotoxicity in [7] is 7.58% [at 6.55 µM]; in assay [8], 5.67% [at 6.55 µM]; in assay [9], -4.41% [at 6.55 µM]; in assay [10], 5.68% [at 6.55 µM]; in [11], -0.908% [at 6.55 µM]; in assay [12], -13.2% [at 6.55 µM].
Turning to `C/C=C1\[C@H](O[C@@H]2O[C@H](CO)[C@@H](O)[C@H](O)[C@H]2O)OC=C(C(=O)OC)[C@H]1CC(=O)O`, the Potency entry in assay [1], in [2], in assay [3], in assay [4], in assay [5] and in assay [6] was “inactive” throughout. In addition, the Potency result in assay [7], in assay [8], in assay [9], in assay [10], in [11] and in [12] was “inactive” throughout.
With `c1cn2cc(-c3ccc4cn[nH]c4c3)nc(Nc3ccc(N4CCOCC4)cc3)c2n1`, the Potency in assay [1] was 2.24 µM (active); in assay [2] it was 2 µM (active); in [3] it was 2.82 µM (active); in assay [4] it was 2.51 µM (active); in [5] it was 2.82 µM (active); in assay [6] it was 2.24 µM (active). The Potency in assay [7] is 2.82 µM (active); in assay [8], 1.78 µM (active); in assay [9] it was 1.78 µM (active); in [10], 2.82 µM (active); in assay [11], 2.24 µM (active); in assay [12] it was 2.24 µM (active).
In the case of `C[C@@H]1CC[C@@]2(OC1)O[C@H]1C[C@H]3[C@@H]4CC=C5C[C@@H](O)CC[C@]5(C)[C@H]4CC[C@]3(C)[C@H]1[C@@H]2C`, the Potency result in assay [1], in assay [2], in assay [3], in [4], in [5] and in assay [6] was “inactive” in each case. The Potency result in [7], in assay [8], in assay [9], in assay [10], in assay [11] and in assay [12] was “inactive” throughout.
As to `COc1cc2c(cc1O)[C@H](c1ccc(O[C@@H]3O[C@H](CO)[C@@H](O)[C@H](O)[C@H]3O)c(OC)c1)[C@@H](CO)[C@](O)(CO)C2`, the Potency entry in assay [1], in assay [2], in assay [3], in [4], in assay [5] and in assay [6] was “inactive” throughout. In addition, the Potency result in [7], in assay [8], in assay [9], in assay [10], in assay [11] and in [12] was “inactive” in each case.
As to `C[C@H]1CC[C@@H]2N(C1)C[C@@H]1[C@H]([C@@H](O)[C@H](O)[C@]3(O)[C@H]1C[C@@]14OC5(O)[C@@H](C[C@@H](O)[C@@H]31)[C@]4(C)CC[C@@H]5O)[C@]2(C)O`, the Potency result in assay [1], in assay [2], in [3], in [4], in assay [5] and in assay [6] was “inactive” each time. The Potency result in assay [7], in [8], in assay [9], in [10], in assay [11] and in assay [12] was “inactive” each time.
Regarding `COc1ccc(C[C@H](N)C(=O)N[C@@H]2[C@H](O)[C@H](n3cnc4c(N(C)C)ncnc43)O[C@@H]2CO)cc1`, the Potency in [1] is 3.16 µM (active); in [2], 1.58 µM (active); in assay [3], 2.24 µM (active); in [4], 2.51 µM (active); in [5] it was 1.26 µM (active); in [6], 2.24 µM (active). Also, the Potency in assay [7] was 3.55 µM (active); in assay [8], 7.94 µM (active); in assay [9], 1 µM (active); in assay [10] it was 2.82 µM (active); in assay [11], 4.47 µM (active); in assay [12] it was 1.78 µM (active).
